What all share (design): scale not given: direction of the effect not stated beside the values
Assay [1] addresses Protein translocase subunit SecA (Escherichia coli (strain K12)) (UniProt P10408). Kind of assay: Assay to Identify E. coli SecA ATPase Inhibitors. Format: functional. The note with it: 30 µM.
Assay [2] addresses T1, Ubiquitin-activating enzyme e1, putative (Leishmania donovani (strain BPK282A1)) (UniProt E9BSI1).
T1 sequence (whole entry): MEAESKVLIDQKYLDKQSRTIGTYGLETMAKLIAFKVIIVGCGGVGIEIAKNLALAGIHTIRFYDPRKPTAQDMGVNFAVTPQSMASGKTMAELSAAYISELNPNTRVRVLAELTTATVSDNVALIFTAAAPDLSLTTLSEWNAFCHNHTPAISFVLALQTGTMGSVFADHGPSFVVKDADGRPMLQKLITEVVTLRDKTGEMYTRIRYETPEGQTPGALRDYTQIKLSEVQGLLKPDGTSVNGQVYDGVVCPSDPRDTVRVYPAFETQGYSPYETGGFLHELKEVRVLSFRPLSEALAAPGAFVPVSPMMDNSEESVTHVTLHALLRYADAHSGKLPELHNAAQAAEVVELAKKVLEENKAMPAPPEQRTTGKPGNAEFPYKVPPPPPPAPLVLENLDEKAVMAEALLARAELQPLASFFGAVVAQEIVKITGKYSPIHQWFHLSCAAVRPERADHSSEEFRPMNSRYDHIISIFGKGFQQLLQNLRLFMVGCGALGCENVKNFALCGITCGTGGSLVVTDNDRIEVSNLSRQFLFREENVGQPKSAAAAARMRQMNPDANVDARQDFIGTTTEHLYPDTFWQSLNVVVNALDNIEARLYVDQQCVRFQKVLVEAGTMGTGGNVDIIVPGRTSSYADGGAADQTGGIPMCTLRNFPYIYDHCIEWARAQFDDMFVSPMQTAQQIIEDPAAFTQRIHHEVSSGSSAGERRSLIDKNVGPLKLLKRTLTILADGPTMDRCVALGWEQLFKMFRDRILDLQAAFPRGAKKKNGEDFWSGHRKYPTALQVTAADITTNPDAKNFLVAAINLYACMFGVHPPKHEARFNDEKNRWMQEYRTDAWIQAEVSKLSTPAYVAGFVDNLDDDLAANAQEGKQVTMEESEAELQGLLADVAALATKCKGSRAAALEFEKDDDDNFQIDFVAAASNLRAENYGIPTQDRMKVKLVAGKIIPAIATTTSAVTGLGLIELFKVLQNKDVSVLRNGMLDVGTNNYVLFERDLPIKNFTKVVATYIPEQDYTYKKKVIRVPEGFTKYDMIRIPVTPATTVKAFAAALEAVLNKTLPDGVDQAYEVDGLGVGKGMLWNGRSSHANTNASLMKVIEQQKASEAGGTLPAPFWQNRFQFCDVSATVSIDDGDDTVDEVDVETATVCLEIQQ
Kind of assay: Leishmania donovani Ubiquitin Activating Enzyme (LdE1). Type of assay: functional. The following applies: 30 µM.

Assay [3] deals with AMP-activated protein kinase, AMPK (Homo sapiens) (UniProt P54646+O43741+P54619+Q9UGJ0+Q9Y478+Q13131+Q9UGI9). Kind of assay: AMP-dependent Kinase enzyme assay. An in vitro enzyme assay that detects ADP turnover that is directly proportional to AMPK activity. This uses naive AMPK that is activated during the assay with MK-8722. Type of assay: functional. The following applies: 30 µM.

Assay [4] has as its target Sialic acid-binding Ig-like lectin 9 (Homo sapiens) (UniProt Q9Y336). Kind of assay: Hs-Siglec9 ALPHAscreen SOP 20170721. The following applies: 10 µM. For orientation: In Alpha technology, singlet oxygen from a donor bead excites a nearby acceptor bead.
For the next assay, the system named is Trypanosoma cruzi. As to the kind of experiment: Trypanosoma cruzi phosphomannomutase and mannose-1-phosphate guanylyltransferase assay. Type of assay: functional. The note with it: 10 µM.
For assay [5], the target named is T2, Arginase-2, mitochondrial (Homo sapiens) (UniProt P78540).
T2 sequence (whole entry): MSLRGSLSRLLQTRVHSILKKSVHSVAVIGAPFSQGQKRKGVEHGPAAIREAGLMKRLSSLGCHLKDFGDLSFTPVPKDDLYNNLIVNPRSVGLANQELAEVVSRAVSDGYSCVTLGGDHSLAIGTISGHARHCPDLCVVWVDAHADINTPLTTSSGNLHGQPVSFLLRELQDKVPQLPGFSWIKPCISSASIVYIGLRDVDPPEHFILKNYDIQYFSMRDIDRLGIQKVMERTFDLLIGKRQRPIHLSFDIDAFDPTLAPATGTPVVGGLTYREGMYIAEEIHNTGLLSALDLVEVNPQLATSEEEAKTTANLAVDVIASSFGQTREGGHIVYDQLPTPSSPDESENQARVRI
Kind of assay: in vitro enzyme assay to detect the production of urea directly proportional to the activity of Arginase II. Further: in the data most compounds retested in dose-response had high values. The following applies: 33.3 µM. Format: functional.

The target in assay [6] is T3, Proteasome subunit beta (Trypanosoma cruzi) (UniProt O96673).
T3 sequence (whole entry): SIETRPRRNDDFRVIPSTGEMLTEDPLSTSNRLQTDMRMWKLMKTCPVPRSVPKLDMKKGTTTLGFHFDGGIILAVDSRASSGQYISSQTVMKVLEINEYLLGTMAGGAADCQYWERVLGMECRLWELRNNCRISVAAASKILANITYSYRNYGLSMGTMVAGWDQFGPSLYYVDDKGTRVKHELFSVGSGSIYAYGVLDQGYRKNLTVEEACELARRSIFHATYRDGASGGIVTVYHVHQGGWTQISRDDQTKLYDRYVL
Kind of assay: Trypanosoma cruzi proteasome chymotrypsin-like activity (TcProtChymo) assay. Further: in the data most compounds retested in dose-response had high values. Format: functional. The note with it: 9.37 µM.

The species named for a further assay is Homo sapiens. As to the kind of experiment: To identify inhibition of the IFN signalling (Jak-Stat) pathway via expression of an eGFP reporter gene under the control of an IFN-stimulated response element (ISRE) containing MxA promoter. Type of assay: functional. The following applies: 30 µM. A general note: In a reporter assay the amount or activity of a reporter protein is the signal.

Assay [7] has as its target T4, Tyrosyl-tRNA synthetase, putative (Trypanosoma cruzi (strain CL Brener)) (UniProt Q4DSP6).
T4 sequence (whole entry): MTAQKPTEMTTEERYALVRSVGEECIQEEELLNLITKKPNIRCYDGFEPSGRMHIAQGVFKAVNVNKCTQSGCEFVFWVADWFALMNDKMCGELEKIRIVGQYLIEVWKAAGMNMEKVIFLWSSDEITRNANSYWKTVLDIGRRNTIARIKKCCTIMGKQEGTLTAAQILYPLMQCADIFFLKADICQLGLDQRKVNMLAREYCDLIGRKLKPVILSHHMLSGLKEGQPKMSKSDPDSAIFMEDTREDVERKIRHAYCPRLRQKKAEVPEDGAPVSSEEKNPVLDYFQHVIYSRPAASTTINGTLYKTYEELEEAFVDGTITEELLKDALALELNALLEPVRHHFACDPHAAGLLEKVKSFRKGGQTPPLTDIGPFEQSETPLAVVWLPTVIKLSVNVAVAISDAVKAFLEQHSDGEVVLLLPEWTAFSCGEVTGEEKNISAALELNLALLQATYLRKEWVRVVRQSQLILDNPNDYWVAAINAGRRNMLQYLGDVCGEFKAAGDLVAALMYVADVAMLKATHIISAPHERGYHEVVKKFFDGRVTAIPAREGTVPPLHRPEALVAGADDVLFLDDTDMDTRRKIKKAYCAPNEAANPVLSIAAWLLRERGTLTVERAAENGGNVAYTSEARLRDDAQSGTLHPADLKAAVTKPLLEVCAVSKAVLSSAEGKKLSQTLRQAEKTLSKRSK
As to the kind of experiment: Trypanosoma cruzi tyrosyl tRNA synthetase (TcYRS) _High Tyrosine SOP. Further: in the data most compounds retested in dose-response had high values. The note with it: 30 µM. Type of assay: functional.

In assay [8] the target is T4, Tyrosyl-tRNA synthetase, putative (Trypanosoma cruzi (strain CL Brener)). Kind of assay: Trypanosoma cruzi tyrosyl tRNA synthetase (TcYRS) SOP. Type of assay: functional. The following applies: 30 µM.
Assay [9] addresses Chromo domain-containing protein 1 (Saccharomyces cerevisiae (strain ATCC 204508 / S288c) (Baker's yeast)) (UniProt P32657). Kind of assay: ScCHD-1 Enzyme Inhibition Assay. Further: in the data most compounds retested in dose-response had high values. Format: functional. The following applies: 30 µM.

For some of these results: Potency and affinity values are given separately.

Protein translocase subunit SecA (Escherichia coli (strain K12)), sequence (P10408 whole entry): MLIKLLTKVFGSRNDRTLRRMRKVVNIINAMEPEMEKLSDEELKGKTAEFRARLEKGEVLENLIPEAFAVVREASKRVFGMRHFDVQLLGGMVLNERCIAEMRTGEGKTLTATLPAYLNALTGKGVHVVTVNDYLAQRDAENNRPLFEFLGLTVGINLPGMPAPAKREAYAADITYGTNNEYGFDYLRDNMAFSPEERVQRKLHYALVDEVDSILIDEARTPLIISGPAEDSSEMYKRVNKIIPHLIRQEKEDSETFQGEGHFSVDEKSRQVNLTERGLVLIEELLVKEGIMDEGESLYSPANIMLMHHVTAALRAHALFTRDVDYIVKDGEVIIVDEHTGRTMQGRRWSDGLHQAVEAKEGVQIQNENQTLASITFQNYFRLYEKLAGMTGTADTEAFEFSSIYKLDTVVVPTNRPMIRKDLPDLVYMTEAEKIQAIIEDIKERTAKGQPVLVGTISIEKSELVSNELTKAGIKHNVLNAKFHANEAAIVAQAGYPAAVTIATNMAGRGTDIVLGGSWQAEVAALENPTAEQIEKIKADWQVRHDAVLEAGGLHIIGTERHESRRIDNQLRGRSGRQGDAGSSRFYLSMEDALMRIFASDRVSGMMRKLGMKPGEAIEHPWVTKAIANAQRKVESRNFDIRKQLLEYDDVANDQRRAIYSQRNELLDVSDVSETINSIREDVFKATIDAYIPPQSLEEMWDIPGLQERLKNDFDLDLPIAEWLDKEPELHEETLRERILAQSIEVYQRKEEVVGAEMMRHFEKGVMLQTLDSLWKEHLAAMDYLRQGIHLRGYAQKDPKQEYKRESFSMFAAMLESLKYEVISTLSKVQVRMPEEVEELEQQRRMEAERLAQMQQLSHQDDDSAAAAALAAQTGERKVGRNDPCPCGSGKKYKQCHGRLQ
Chromo domain-containing protein 1 (Saccharomyces cerevisiae (strain ATCC 204508 / S288c) (Baker's yeast)), sequence (P32657 whole entry, the tested form may be a part): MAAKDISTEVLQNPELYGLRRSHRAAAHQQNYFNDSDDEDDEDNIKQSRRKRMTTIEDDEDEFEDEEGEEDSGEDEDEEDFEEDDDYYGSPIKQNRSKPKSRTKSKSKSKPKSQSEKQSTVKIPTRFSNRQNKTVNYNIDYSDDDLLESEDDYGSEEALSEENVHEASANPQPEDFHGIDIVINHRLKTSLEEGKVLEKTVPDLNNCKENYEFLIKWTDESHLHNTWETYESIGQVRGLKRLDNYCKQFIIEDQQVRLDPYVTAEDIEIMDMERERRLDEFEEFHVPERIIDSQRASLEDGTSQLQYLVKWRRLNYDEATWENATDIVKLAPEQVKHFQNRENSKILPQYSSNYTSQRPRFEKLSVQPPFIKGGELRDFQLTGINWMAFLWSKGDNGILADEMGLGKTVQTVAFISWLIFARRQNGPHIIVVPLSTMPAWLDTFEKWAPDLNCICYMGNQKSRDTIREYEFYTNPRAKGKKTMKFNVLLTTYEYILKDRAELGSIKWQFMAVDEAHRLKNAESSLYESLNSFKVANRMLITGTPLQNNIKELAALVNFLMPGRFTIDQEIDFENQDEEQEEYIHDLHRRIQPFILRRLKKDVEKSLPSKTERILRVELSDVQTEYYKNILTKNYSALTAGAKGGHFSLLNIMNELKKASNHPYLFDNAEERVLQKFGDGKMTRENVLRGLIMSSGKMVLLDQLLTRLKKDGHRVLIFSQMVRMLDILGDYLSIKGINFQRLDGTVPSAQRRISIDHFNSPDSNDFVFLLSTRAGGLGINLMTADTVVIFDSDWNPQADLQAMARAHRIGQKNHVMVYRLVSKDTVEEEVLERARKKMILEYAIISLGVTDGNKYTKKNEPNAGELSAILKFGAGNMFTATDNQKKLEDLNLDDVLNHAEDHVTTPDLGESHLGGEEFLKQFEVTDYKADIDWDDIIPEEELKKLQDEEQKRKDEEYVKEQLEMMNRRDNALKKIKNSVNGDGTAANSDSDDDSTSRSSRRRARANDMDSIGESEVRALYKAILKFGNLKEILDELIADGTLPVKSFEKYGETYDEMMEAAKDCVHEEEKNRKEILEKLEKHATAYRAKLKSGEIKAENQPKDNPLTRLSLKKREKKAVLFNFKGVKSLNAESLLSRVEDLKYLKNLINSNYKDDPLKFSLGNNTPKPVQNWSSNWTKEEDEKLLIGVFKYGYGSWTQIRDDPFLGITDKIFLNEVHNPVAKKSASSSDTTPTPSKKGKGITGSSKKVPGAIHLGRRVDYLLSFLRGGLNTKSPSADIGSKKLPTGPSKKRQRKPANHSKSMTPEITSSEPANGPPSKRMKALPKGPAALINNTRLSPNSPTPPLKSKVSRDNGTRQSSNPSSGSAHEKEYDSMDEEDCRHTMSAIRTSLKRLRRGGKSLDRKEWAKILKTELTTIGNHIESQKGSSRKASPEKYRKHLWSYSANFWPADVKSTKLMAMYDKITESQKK
Sialic acid-binding Ig-like lectin 9 (Homo sapiens), sequence (Q9Y336 whole entry): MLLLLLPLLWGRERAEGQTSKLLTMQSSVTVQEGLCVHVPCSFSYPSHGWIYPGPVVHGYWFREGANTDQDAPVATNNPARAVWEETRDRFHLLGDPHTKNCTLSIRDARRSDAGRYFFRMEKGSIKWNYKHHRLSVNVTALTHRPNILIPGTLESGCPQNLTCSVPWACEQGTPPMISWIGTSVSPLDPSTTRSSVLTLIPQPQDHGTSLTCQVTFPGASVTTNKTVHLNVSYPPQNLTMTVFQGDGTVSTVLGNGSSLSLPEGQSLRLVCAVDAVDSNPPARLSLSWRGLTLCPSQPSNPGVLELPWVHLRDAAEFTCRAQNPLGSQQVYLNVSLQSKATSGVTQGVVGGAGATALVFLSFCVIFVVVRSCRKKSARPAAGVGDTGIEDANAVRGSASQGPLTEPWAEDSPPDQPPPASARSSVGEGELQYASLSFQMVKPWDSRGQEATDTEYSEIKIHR

For `CCN(CC)C(=O)CCNC(=O)N1CCC(c2ccccc2)C1` (stereo unspecified), the Percent Effect in assay [1] is -1.34%; in assay [2] it was 0%; in assay [3] it was -3.55%; in [4] it was 1.13%; in the assay with Trypanosoma cruzi, 0.772%; in assay [5], -4.29%. The Percent Effect was 0.172% in assay [6]; 15.7% in the assay listed under Homo sapiens; 0.529% in assay [7]; 4.88% in assay [8]; 0.238% in [9].
As for `CCc1nc(C2CCCN2CC(=O)Nc2c(C)nn(C)c2C)no1` (stereo unspecified), the Percent Effect in assay [1] was -2.75%; in assay [2], 0%; in [3], -6.03%; in assay [4] it was -5.34%; with Trypanosoma cruzi, -0.979%; in assay [5], -0.455%. The Percent Effect amounted to 7.81% in [6]; 10.6% in the assay listed under Homo sapiens; 1.07% in assay [7]; 2.5% in assay [8]; 1.02% in assay [9].
With `Cc1ccoc1C(=O)NC1CCN(Cc2csc3c(F)cccc23)CC1`, the Percent Effect in [1] was -4.82%; in assay [2] it was -1.27%; in [3], -4.47%; in assay [4], -1.87%; in the assay with Trypanosoma cruzi it was -0.308%; in [5] it was -3.66%. Further, the Percent Effect was 9.61% in [6]; 17.2% in the assay listed under Homo sapiens; 6.25% in [7]; 10.1% in assay [8]; -13.8% in [9].
Take `Cn1cc(CN2CCCn3cnc(COCC4CC4)c3C2)cn1`: the Percent Effect was -4.51% in [1]; 8% in assay [2]; -1.37% in assay [3]; 1.51% in assay [4]; 6.95% in the assay on Trypanosoma cruzi; -55.7% in assay [5]. Further, the Percent Effect was 7.69% in assay [6]; -4.29% in the assay listed under Homo sapiens; 4.17% in [7]; 15% in [8]; -7.64% in [9].
On to `Cc1noc([C@H]2CC[C@@H]3[C@@H](CCN3S(C)(=O)=O)O2)n1`, for which the Percent Effect in assay [1] is -6.38%; in assay [2], 2.7%; in [3], 1.84%; in [4], -1.29%; in the assay with Trypanosoma cruzi it was 0.977%; in [5], 3.75%. The Percent Effect was 6.17% in assay [6]; -5.62% in the assay listed under Homo sapiens; 7.92% in assay [7]; 11% in assay [8]; -2.42% in assay [9].
For the compound `COc1ccnc(N2CCN(C(=O)CCc3nccs3)CC2)n1`, the Percent Effect in [1] was 0.0461%; in assay [2] it was 8.11%; in assay [3], -3.33%; in assay [4] it was 0.0327%; with Trypanosoma cruzi it was -1.54%; in [5], -2.38%. The Percent Effect in [6] is 12.1%; in the assay listed under Homo sapiens, 14.1%; in assay [7] it was 2.65%; in assay [8] it was 7.32%; in assay [9] it was -3.79%.
Turning to `O=C(Cc1ccc(O)c(Cl)c1)N1CCCCC1CCn1cccn1` (stereo unspecified), the Percent Effect in assay [1] is -3.9%; in assay [2], 13.5%; in assay [3] it was 1.21%; in assay [4], 26.9%; in the assay with Trypanosoma cruzi, 3.09%; in assay [5], 0.476%. In addition, the Percent Effect in assay [6] is 10.9%; in the assay listed under Homo sapiens it was 0.632%; in [7], 3.7%; in [8], 19.5%; in assay [9], -5.17%.
`CCN(Cc1cccc(Cl)c1)Cc1nc2c(cnn2C)c(=O)[nH]1`: the Percent Effect in assay [1] was -5.2%; in [2], 15.6%; in assay [3], 3.13%; in assay [4], -4.85%; in the assay on Trypanosoma cruzi, -0.49%; in assay [5], -1.47%. For the same compound, the Percent Effect in assay [6] was 15.4%; in the assay filed under Homo sapiens, -5.75%; in [7], 3.81%; in assay [8] it was 18.8%; in [9], -17.4%.
For the compound `O=C(NCc1ccccn1)c1nnn(-c2ccc(Br)cc2)n1`, the Percent Effect is -3.5% in assay [1]; 18.2% in assay [2]; -2.49% in [3]; -2.46% in assay [4]; 1.68% with Trypanosoma cruzi; -5.81% in [5]. Moreover, the Percent Effect in [6] is 13.2%; in the assay filed under Homo sapiens, 16.1%; in assay [7], 5.29%; in assay [8], 11.5%; in [9], -12.6%.
`CC(C)C(C(=O)N1CCN(c2ccncc2)CC1)n1cncn1` (stereo unspecified): the Percent Effect in assay [1] was -5.41%; in [2], 15.6%; in [3], -0.644%; in [4], 10.9%; in the assay on Trypanosoma cruzi it was 6.98%; in [5], -34.5%. Besides, the Percent Effect was 11.8% in assay [6]; 8.3% in the assay listed under Homo sapiens; 4.3% in assay [7]; 13.6% in assay [8]; -7.32% in assay [9].
As to `COCCc1noc(CN2CCc3nn(C(C)C)c(=O)cc3C2)n1`, the Percent Effect in assay [1] was -3.44%; in assay [2] it was 18.4%; in [3], -7.36%; in [4], -6.23%; in the assay with Trypanosoma cruzi it was -4.58%; in assay [5], 0.719%. Also, the Percent Effect is 6.18% in assay [6]; 6.48% in the assay filed under Homo sapiens; 5.42% in assay [7]; 11.1% in assay [8]; -11.2% in [9].

The values are drawn from ChEMBL document CHEMBL3988442, “University of Dundee, Small-Polar-MMV Screening Library” (2021).
